The source of these data is PubChem BioAssay AID1347416 (National Center for Advancing Translational Sciences (NCATS), 2020).

Where “and” joins values, the source holds several entries; their conditions need not be identical. Equal values may be shown once. Hit rate of the full screen: of about 4,100 compounds, about 1,600 (39%) were called active. Another 25% or so got no clear call; they are omitted. This is one part of the list. Unmarked numbers belong to inactive results. Calls follow the shape of the dose curve; as a rule, active = well fitted inhibition curve with a large enough effect; inconclusive = small, poorly fitted or top-dose-only effect; inactive = no such curve, though single readings can be large or run the other way.
% is scaled to controls: 0 for no effect and ±100 for the full control effect; potency is read from the fitted curve at half-maximal effect.

This assay is described as follows: qHTS Validation assay for Inhibitors of Plasmodium falciparum Dd2 growth in vitro. Also: nearly all actives have a fitted effect of over 70% in size. To be noted: P. falciparum Dd2 in RBCs, SYBR Green growth, 72 h; series mostly up to 28.7 µM; activity change, negative = inhibition: at the top concentration. An excerpt: Malaria, a parasitic disease spread to humans through the bite of a Plasmodium infected Anopheles mosquito, continues to be a global health burden affecting millions of people, with an estimated 228 million cases and 405,000 deaths in 2018. Concerns about safety and limitations of current antimalarial treatments strongly emphasize the need to develop new therapeutic options. The scarce number of chemotypes and validated drug targets with efficacy against the liver stage, have hindered development of new antimalarials. To address this, a chemoprophylactic drug discovery effort was conducted through a combined phenotypic high-throughput asexual blood stage and liver stage screen, providing a robust foundation to identify liver-stage active lead chemotypes. Compounds were initially screened against Plasmodium falciparum Dd2 strain parasites using a in vitro SYBRGreen-1 based 72 hr proliferation assay to identify novel chemotypes to advance to liver stage assays. NIH/NCATS Early Translation Branch Assay Submitter (PI): Anton Simeonov Ph.D.
[…] Assay Protocol: PROTOCOL TABLE (as described by Inglese et al., 2007) SEQUENCE No. (e.g., 1, 2, 3, etc.); PARAMETER (e.g., Cells, Incubation, Reagent, etc.); VALUE; DESCRIPTION SEQUENCE, Parameter, Description 1; Reagent; 3 uL complete malaria growth medium, 1536 TC treated Black clear bottom plate 2; Controls; 23 nL positive control artesunate (300 nM final) to column 1; Neutral control DMSO to columns 2-4 3; Compound; 23 nL of compounds in dose response concentration (29 uM to 0.5 nM final) 4; Reagent; 5 uL malaria infected red blood cells (2.5% hematocrit final, 0.3% parasitemia 5; Time; 72 hours at 37C (5% O2, 5% CO2, 90% N2; 95% Rh) 6; Reagent; 2 uL lysis buffer/SYBRGreen-1, 25 sec shake immediately following dispense 7; Time; ~16 hours at 37C (5% O2, 5% CO2, 90% N2; 95% Rh) 8; Detector; EnVision (PerkinElmer) bottom read at 485/14nm excitation and 535/25 nm emission NOTES (numbers refer to sequence above): 1; Complete Malaria Growth Media: 1X RPMI-1640 w/L-glutamine, 5.5g/L Albumax II, 367 uM Hypoxanthine, 25 mM HEPES, 0.25% Sodium Bicarbonate, 35 uM Gentamicin sulfate 2; Controls were added using the Kalypsis Pintool (Wako USA) equipped with 1536 pinhead 3; Compounds were added in a 7-point, titration with a high final concentration of 29 uM by Pintool from seven inter-plate titrations of library plates and two DMSO control plates at the beginning and end (see Yasgar et al., 2008). 4; Red blood cells infected with Plasmodium falciparum Dd2 parasites were used. 6; Lysis buffer: 20 mM Tris-HCl, 10 mM EDTA, 0.16% Saponin, 1.6% Triton-X, 10X SYBR Green. REFERENCE: Inglese J, Shamu CE, Guy RK. 2007. Reporting data from high-throughput screening of small-molecule libraries. Nat Chem Biol. doi:10.1038/nchembio0807-438 Yasgar A, Shinn P, Jadhav A, Auld D, Michael S, Zheng W, Austin CP, Inglese J, Simeonov A. 2008. Compound Management for Quantitative High-Throughput Screening. J Lab Autom 13:79-89. doi:10.1016/j.jala.2007.12.004
Background: In qHTS, concentration-response curves come from the screen itself.
With `Cn1cc(C(=O)N2[C@H]3CC[C@@H]2c2cnc(-c4ccccc4)nc2C3)cn1`, the “activity change, negative = inhibition” value is 6.34%. For `CCOc1cccc(CNCCc2c(C)[nH]c3ccc(OC(F)(F)F)cc23)c1O`, the Potency was 2.37 µM (active).

`CCC(CC)c1cc([C@H]2CN3CC[C@H]2C[C@@H]3CNS(=O)(=O)c2cccs2)nc(-c2ccncc2)n1`: the Potency was 2.37 µM (active). As for `COC(=O)C1=C(c2ccc(-c3ccccc3)c(F)c2)C[C@@H]2CC[C@H]1N2C(=O)NCc1cccc2ccccc12`, the Potency was 10.6 µM (active). The same measure, in the same setting: in the case of `COc1ccc(OC)c(S(=O)(=O)NC[C@H]2C[C@@H]3CCN2C[C@@H]3c2cc(-c3ccc(F)cc3)nn2C)c1` it was 6.68 µM (active). For `COC(=O)C(C)Oc1cc(C)cc2oc(=O)c3c(c12)CCC3` (centres undefined), the “activity change, negative = inhibition” value was -27.6%. Take `CN(C)CC1CSCCC1(O)c1ccccc1Cl` (centres undefined): the Potency was 5.96 µM (active). For `COc1cc(C2NCc3ccccc3-n3cccc32)ccc1O` (centres undefined), the Potency is 2.66 µM (active). With `O=C(Nc1ccc2n(c1=O)C[C@H]1C[C@@H]2CN(Cc2ccc(F)cc2)C1)c1cccs1`, the Potency was 15.3 µM (active). For the compound `CCOc1ccc(CN(CCc2ccc3c(c2)OCO3)Cc2cc(OC)ccc2O)cc1`, the Potency is 0.668 µM (active).

Regarding `CC(C)(C)CN1CCC2(COc3ccncc3S(=O)(=O)N2)C1` (centres undefined), the “activity change, negative = inhibition” value was 55.1%. Regarding `C#C[C@H]1CN2CC[C@H]1C[C@@H]2CNCc1cccc(Cl)c1`, the Potency was 4.85 µM (active). Regarding `O=C(NC1CN2CCC1CC2)c1ccc(-c2ccc([N+](=O)[O-])cc2)o1` (centres undefined), the “activity change, negative = inhibition” value is 13.2%. For the compound `CC(C)CCNC(=O)c1cc(C(=O)c2cc(F)ccc2O)cn(CCC(C)C)c1=O`, the Potency is 2.11 µM (active). In the case of `CCOC(=O)C1(c2ccccc2)CCN(CCC(C#N)(c2ccccc2)c2ccccc2)CC1`, the Potency was 5.31 µM (active). Consider `CCC(CC)c1cc([C@H]2CN3CC[C@H]2C[C@@H]3CNS(=O)(=O)c2ccccc2C#N)nc(-c2ccncc2)n1`, for which the Potency is 1.5 µM (active).

In the case of `COc1cc2c(cc1OCc1ccccc1)N(C(=O)c1cc3ccccc3n1C)CC21CCN(C)CC1`, the Potency was 2.11 µM (active). As to `CC(C)(C)c1ccc(O)c(CN2CCN(c3ccccc3)CC2)c1`, the Potency is 1.5 µM (active).

As for `Oc1ccc(C2NCc3ccccc3-n3cccc32)cc1Cl` (centres undefined), the Potency was 1.19 µM (active) and 1.5 µM (active).

Consider `CC(C)(C)c1ccc(NC(=O)OC[C@H]2C[C@@H]3CCN2C[C@@H]3c2cc(C3CCCC3)nc(-c3ccncc3)n2)cc1`, for which the Potency was 2.11 µM (active). For `CC(C(=O)c1c[nH]c2ccccc12)N1CCN(C(=O)c2ccco2)CC1` (centres undefined), the Potency is 5.96 µM (active). Same read-out and setting: in the case of `Cc1noc(C)c1Cc1ccc(C(=O)N2[C@H]3CC[C@@H]2c2cnc(-c4ccccc4)nc2C3)o1` it was 9.44 µM (active); in that of `N#Cc1nn(-c2c(Cl)cc(C(F)(F)F)cc2Cl)c(N)c1S(=O)C(F)(F)F` (centres undefined), 9.44 µM (active); in that of `FC(F)(F)CN1C2CCC1CN(c1nnc(Cl)c3ccccc13)C2`, 2.11 µM (active). On to `Oc1c(Cl)cc(Cl)cc1CN1CCN(Cc2ccccc2)CC1`, for which the Potency was 0.668 µM (active). With `O=C(Nc1ccccc1)OC[C@H]1C[C@@H]2CCN1C[C@@H]2c1cc(C2CCCC2)nc(-c2ccncc2)n1`, the Potency was 1.68 µM (active). In the case of `COc1ccc(-c2cc([C@H]3CN4CC[C@H]3C[C@@H]4CNC(=O)NC3CCCCC3)n(C)n2)cc1`, the Potency is 1.88 µM (active). Take `COc1ccc(CC(=O)N2Cc3ccccc3CC3(CCCN3C)C2)cc1` (centres undefined): the Potency was 9.44 µM (active). For `Cc1ccc(C(=O)N2[C@H]3CC[C@@H]2c2cnc(-c4ccccc4)nc2C3)cn1`, the “activity change, negative = inhibition” value was -30.1%. For the compound `Cc1cc(O)c(CN2CC=C(c3ccccc3)CC2)cc1C(C)C`, the Potency was 0.335 µM (active). In the case of `COc1cc2c(cc1OCc1ccccc1)N([S+](=O)([O-])c1cccnc1)CC21CCN(C)CC1`, the Potency is 10.6 µM (active). On the same count and under the same terms, in the case of `Oc1ccc(Cl)cc1CN1CCN(Cc2ccccc2)CC1` it was 0.944 µM (active); in that of `CC[C@H]1CN2CC[C@H]1C[C@@H]2CNCc1ccc(SC)cc1`, 4.33 µM (active); in that of `COc1cc2c(cc1Oc1cccc(N(C)C)c1)NC(=O)C21CCN(c2cnccn2)CC1`, 1.5 µM (active). Turning to `Cc1ccc(CN2C3CCCC2CC(NC(=O)Nc2cccc(F)c2)C3)cc1` (centres undefined), the Potency was 10.6 µM (active). With `Cc1ccc(O)c(CN2CCN(c3ccccc3)CC2)c1`, the Potency was 2.99 µM (active). In the case of `Oc1cc2c(cc1CN1CCN(c3ccccc3)CC1)CCC2`, the Potency was 3.35 µM (active). As for `Cc1c2ccncc2c(C)c2c1[nH]c1ccccc12`, the Potency was 3.35 µM (active).

Regarding `COc1cc2c(cc1OC1CCCC1)NC(=O)C21CCN(c2cnccn2)CC1`, the Potency is 7.69 µM (active). With `O=C(C[C@@H]1NCCC[C@H]1O)Cn1cnc2cc(Br)c(Cl)cc2c1=O`, the Potency is 2.37 µM (active). Still for that read-out and setting: under `CCC(CC)c1cc([C@H]2CN3CC[C@H]2C[C@@H]3CNC(=O)Cc2cccs2)nc(-c2ccncc2)n1` stands 2.99 µM (active); under `Clc1ccc(C(Cn2ccnc2)OCc2csc3c(Cl)cccc23)c(Cl)c1` (centres undefined), 2.37 µM (active).

Regarding `CC(NCc1ccc(Cl)cc1Cl)C(O)c1ccccc1` (centres undefined), the Potency is 4.73 µM (active). Consider `COc1cc2c(cc1OCc1ccccc1)N(C(=O)c1cc3ccccc3[nH]1)CC21CCN(C)CC1`, for which the Potency is 0.944 µM (active). Turning to `CCN(CC)C1=NC(=[N+](CC)CC)c2ccccc21`, the Potency is 5.31 µM (active). For `COc1ccc(-c2cc([C@H]3CN4CC[C@H]3C[C@@H]4CNS(=O)(=O)c3ccc(Cl)cc3)n(C)n2)cc1OC`, the Potency was 2.99 µM (active). With `CCOc1ccc(CN2C(=O)c3ccccc3Sc3ccc(C(=O)N4CCC5(CC4)OCCO5)cc32)cc1`, the Potency was 4.22 µM (active). Regarding `CC(C)c1ccc(O)c(CN2CCN(c3ccccc3)CC2)c1`, the Potency is 1.33 µM (active). For `Cc1ccccc1CN1C(=O)CN=C(c2ccccc2)c2cc(Cl)ccc21`, the Potency is 16.8 µM (active).
